# From PubChem BioAssay
# LRH-1 inv ag = suppresses constitutive activity of human LRH-1; 360,000 tested, 0.13% active; HEK293T StAR-luciferase reporter, LRH-1 transfected, 24 h; inhibition, % at 3.6 µM; AID 602396;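 active means inhibition above the mean inhibition of all tested compounds plus 3 SD, cut at about 73% in these data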;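 further: 0% = DMSO wells and 100% = reporter-only cells lacking LRH-1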
# Target sequence (O00482 whole entry, looked up): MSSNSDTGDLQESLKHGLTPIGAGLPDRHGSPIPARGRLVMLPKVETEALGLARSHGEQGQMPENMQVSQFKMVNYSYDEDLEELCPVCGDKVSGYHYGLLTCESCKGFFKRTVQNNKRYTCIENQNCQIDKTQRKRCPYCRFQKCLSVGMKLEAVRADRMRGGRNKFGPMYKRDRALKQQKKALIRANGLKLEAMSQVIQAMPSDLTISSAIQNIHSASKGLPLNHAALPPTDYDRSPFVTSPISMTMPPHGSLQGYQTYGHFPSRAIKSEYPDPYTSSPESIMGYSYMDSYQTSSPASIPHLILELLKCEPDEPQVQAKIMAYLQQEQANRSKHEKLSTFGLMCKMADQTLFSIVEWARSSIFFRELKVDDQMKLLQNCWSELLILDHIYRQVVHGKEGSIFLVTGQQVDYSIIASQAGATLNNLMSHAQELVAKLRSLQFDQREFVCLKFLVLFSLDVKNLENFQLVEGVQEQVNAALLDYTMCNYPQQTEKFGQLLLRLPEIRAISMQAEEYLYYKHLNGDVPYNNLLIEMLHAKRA
# COUP-TFII inh = NR2F2 (human) inhibition, primary screen; P24468; inhibition, % at 8.6 µM; HEK293T NGFI-A luciferase reporter, luminescence; 370,000 tested, 0.7% active; AID 686940;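 active means inhibition above a per-plate cutoff, mean inhibition of test wells between control levels plus 3 SD, cut at about 38% in these data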;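 further: cells cotransfected with COUP-TFII expression vector driving the NGFI-A reporter; 0% = median of COUP-TF2 test wells and 100% = reporter-only cells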
# NCOA1 inh = human NCOA1 inhibition | HEK293 GAL4-SRC1 luciferase reporter, luminescence | 360,000 tested, 0.12% active | inhibition, % at 3.6 µM;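 active means inhibition above the campaign mean plus 3 SD, with each screening campaign given its own cutoff, cut at about 60% in these data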;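 further: 0% = DMSO treated cells and 100% = gossypol at 36 µM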
# SRC3 inh = inhibits human SRC3 coactivator | Q9Y6Q9 | HEK293 GAL4-SRC3 luciferase reporter, luminescence | inhibition, % at 3.6 µM | 360,000 tested, 0.17% active;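 active means inhibition above a per-campaign cutoff, the mean of all compounds plus 3 SD, cut at about 60% in these data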;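 further: 0% = DMSO-treated cells and 100% = gossypol-treated cells at 36 µM; higher means less SRC3-driven luciferase light from the GAL4 reporter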
# Gli-Sufu block = Gli-Sufu pathway antagonism | inhibition, % at 5 µM | 340,000 tested, 0.74% active | AID 588413 | Sufu-KO-LIGHT fibroblasts, Gli luciferase reporter luminescence;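 active means inhibition above about 55%, limit read from the data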;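 further: 0% = DMSO-treated cells and 100% = wells with medium but no cells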
# SRC2 inh = inhibits human steroid receptor coactivator 2; 370,000 tested, 0.17% active; AID 651957; HEK293 GAL4-SRC2 luciferase reporter, luminescence; inhibition, % at 9 µM; Q15596;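 active means inhibition above the mean inhibition of all tested compounds plus 3 SD, set per campaign, cut at about 52% in these data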;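 further: 0% = DMSO treated cells and 100% = cells given Gossypol at 36 µM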
# Gli-Sufu confirm = confirmation of Gli-SUFU pathway antagonists; shares compounds with Gli-Sufu block; Sufu-KO-LIGHT cells, Gli luciferase reporter, luminescence; inhibition, % at 5 µM; 2,500 tested, 40% active;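 active means mean inhibition at 5 µM reaching about 45%, limit read from the data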;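 further: plate controls were DMSO-treated cells for no effect and wells lacking cells for full effect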
# Gli cytotox = counter-screen for Gli-SUFU antagonists: cytotoxicity. shares compounds with Gli-Sufu block. Sufu-KO-LIGHT cells cytotoxicity, ATP luminescence. cytotoxicity, % at 5 µM. 2,500 tested, 32% active. AID 651994;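 active means mean cytotoxicity at 5 µM above about 25%, limit read from the data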;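 further: cells exposed to compound overnight for roughly 16 to 18 hours; plate controls were DMSO wells with cells for no effect and medium without cells for full effect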
# Wnt3a counter = Wnt3a reporter inhibition counter-screen; Wnt-LIGHT cells, Wnt3a-driven luciferase reporter, luminescence; 2,500 tested, 20% active; inhibition, % at 6.25 µM; shares compounds with Gli-Sufu block;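 active means mean inhibition above about 25%, limit read from the data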
# * = called active by the depositor; nt = no result given. Compounds with a hit are over-represented: about 1.3% of the library has one in this group of screens.
SMILES,LRH-1 inv ag,COUP-TFII inh,NCOA1 inh,SRC3 inh,Gli-Sufu block,SRC2 inh,Gli-Sufu confirm,Gli cytotox,Wnt3a counter
O=C(C1CCC1)N1CCc2cc(S(=O)(=O)N3CCN(c4ccccc4F)CC3)ccc21,nt,7,nt,nt,nt,6,nt,nt,nt
CN1CCN(/C=N/c2sc3c(c2C#N)CCCCC3)CC1,-84,-21,-82,-60,80*,-88,-31,7,-196
CN(CCc1ccccn1)C(=O)CC1C(=O)NCCN1Cc1ccc(-c2ccccc2)cc1 (stereo not drawn),8,-10,-21,16,60*,15,9,1,-25
Cc1ccc(N2CC(C)Cn3c2nc2c3c(=O)n(CC(=O)OCc3ccccc3)c(=O)n2C)cc1C (stereo not drawn),-5,23,-3,24,57*,4,38,17,-37
Cc1ccc2nc(-c3ccc(F)cc3)c(Cc3cccc(F)c3)n2c1,nt,-27,nt,nt,nt,-46,nt,nt,nt
Cc1ccc(C(=O)N2O[C@]34C=C[C@]25C[C@@H](O)CC[C@]5(C)C3CC[C@]2(C)[C@@H]([C@H](C)/C=C/[C@H](C)C(C)C)CC[C@H]24)cc1 (stereo partly drawn),nt,-10,nt,nt,nt,-67,nt,nt,nt
O=c1[nH]cnc2c1sc1nc(-c3ccccc3)c3c(c12)CCCC3,-8,-5,2,7,9,-6,nt,nt,nt
CCOC(=O)c1sc(=S)n(-c2ccccc2Cl)c1SC,11,0,-44,-4,51,18,9,-5,-12
Cc1cc(C)cc(NC(=O)C2CCC(CNC(=O)[C@@H]3Cc4ccccc4CN3)CC2)c1 (stereo partly drawn),14,26,-13,13,57*,9,18,11,-59
CCCC/C(C)=N/NC(=O)CN(c1ccc(Br)cc1)S(=O)(=O)c1ccccc1,6,8,-40,7,-3,4,nt,nt,nt
CC(=O)Nc1cccc(NC(=O)CCn2cnc3cc(C)c(C)cc32)c1,-5,-1,-5,6,58*,-9,11,6,-57
COc1ccc(OC(=O)N2C/C(=C/c3ccccc3)C(=O)/C(=C\c3ccccc3)C2)cc1,4,20,0,21,4,19,nt,nt,nt
COc1ccc(C(C(=O)NC2CCCCC2)N(C(=O)CCl)c2ccc(C)cc2)cc1 (stereo not drawn),-13,-9,27,56,86*,38,33,29*,15
O=C1C(Nc2cccc(O)c2)=C(N2CCCCC2)C(=O)c2ccccc21,16,-9,-5,-24,23,-4,nt,nt,nt
C=CCn1c(SCc2c(C)noc2C)nc2ccccc2c1=O,19,-58,7,11,55,7,54*,58*,-16
CC(=O)Nc1ccc(S(=O)(=O)N(Cc2ccccc2)C(C)C)cc1,8,17,12,5,57*,-21,56*,12,19
COc1ccc(C2CC(C(F)(F)F)n3nc(C(=O)NCc4c(C)nn(C)c4C)c(Cl)c3N2)cc1 (stereo not drawn),21,28,20,17,61*,22,50*,42*,-1
CN1CCc2nc(NC(=O)c3cccc(OC(F)F)c3)sc2C1,-21,-19,-28,-18,68*,-24,10,11,-101
CCS(=O)(=O)Nc1ccc2c(c1)C(=O)N(C)[C@@H]1CC[C@H](CC(=O)NCCCN3CCOCC3)O[C@H]1CO2,nt,-25,nt,nt,nt,-17,nt,nt,nt
Cc1cccc[n+]1CCCCCCCCCC[n+]1ccccc1C,17,30,9,26,19,7,nt,nt,nt
CCN(CC)S(=O)(=O)c1ccc(N/N=C/c2ccc(O)cc2O)nc1,40,-40,46,68*,58*,31,70*,26*,79*
O=C(CCc1ccccc1)NNC(=S)NC(=O)c1ccccc1,3,-14,7,6,-2,-38,nt,nt,nt
Cc1[nH]c2ccccc2c1C(=O)C(=O)Nc1ccc2c(c1)OCCO2,-54,-31,-43,-41,-59,-52,nt,nt,nt
COc1ccc2c(c1)c([C@@H]1[C@H](C)[C@H]3CCCC[C@H]3CN1S(=O)(=O)c1ccc(C)cc1)cn2C,2,7,-26,-4,6,4,nt,nt,nt
CN(C)C(=O)c1cccc(-c2ccc3nncn3c2)c1,18,-6,8,1,nt,-16,nt,nt,nt
SMILES,LRH-1 inv ag,COUP-TFII inh,NCOA1 inh,SRC3 inh,Gli-Sufu block,SRC2 inh,Gli-Sufu confirm,Gli cytotox,Wnt3a counter
CCCn1c2c(c(=N)c3c1CCC3)CCC2,13,22,-10,22,21,7,nt,nt,nt
C=CCNc1nc2c(c(=O)n(C)c(=O)n2C)n1CCCCCC,46,61*,13,27,69*,4,75*,36*,40*
O=C1NC(=O)C2(CCc3ccccc32)N1 (stereo not drawn),2,2,-3,14,3,15,nt,nt,nt
COc1cccc(C=NNC(=O)C(C)SC(C)C(=O)NN=Cc2cccc(OC)c2)c1 (stereo not drawn),-13,5,-1,-3,52,0,6,-14,-10
O=C1/C(=C2\C(=O)N(Cc3ccc(F)cc3)c3ccccc32)SC(=S)N1CCS(=O)(=O)O,20,-2,5,-11,5,3,nt,nt,nt
COc1ccc(-n2c(-c3ccccc3)c[n+]3c2CCC3)cc1,18,20,22,26,72*,34,80*,38*,23
O=C(N[C@@H](Cc1cccnc1)C(=O)N1CCC[C@H]1C(=O)NCCc1ccccc1Cl)C1CC1,nt,7,nt,nt,nt,11,nt,nt,nt
CC(=O)Nc1cccc(C(=O)OCc2ccc([N+](=O)[O-])cc2)c1,6,-9,-3,6,63*,-3,20,19,-70
O=C(NCc1ccc(Cl)cc1)C1CCCN(c2ncccn2)C1 (stereo not drawn),nt,-12,nt,nt,nt,6,nt,nt,nt
COc1ccc(CCNC(=O)C2CCCN(S(=O)(=O)N3CCCCCC3)C2)cc1OC (stereo not drawn),7,0,9,7,54,-17,14,6,5
Cc1ccc(NC(=S)N(CCCN2CCCC2)Cc2cccn2Cc2ccc(Cl)cc2)cc1Cl,7,24,-2,6,61*,3,16,6,-25
CCC1(OC(=O)CN(C)C)C(=O)OCc2c1cc1n(c2=O)Cc2cc3c(N)cccc3nc2-1 (stereo not drawn),85*,nt,48,69*,64*,nt,63*,36*,-61
OCCC(N1CCOCC1)C(O)(c1ccccc1)c1ccccc1 (stereo not drawn),nt,-4,nt,nt,nt,-8,nt,nt,nt
CCCc1cc(=O)[nH]c(SCC(=O)NC2CC2)n1,22,2,4,-16,52,-6,10,-3,-3
COc1ccc(-c2cc(C(=O)N3CCCCCC3)c3ccccc3n2)cc1,-19,-6,-24,-53,50,2,16,22,-11
Cc1cc(NC(=O)C2=C(O)c3ccccc3S(=O)(=O)N2C)no1,-2,6,6,16,62*,-14,3,28*,-9
O=C(N/N=C/c1cc(Br)ccc1O)C(=O)Nc1ccccc1OC(F)(F)C(F)F,-17,13,22,60,60*,4,73*,32*,58*
